The target in experiment [1] is Myc proto-oncogene protein (Homo sapiens) (UniProt P01106). As to the kind of experiment: ATG_Myc_CIS: Attagene CIS-FACTORIAL HepG2 Assay for human Myelocytomatosis (Myc) Proto-Oncogene Transcription Factor (AID 2282990). As to conditions: HepG2, Attagene cis-reporter transcription factor activity; actives raise or lower the signal. The procedure, abridged:
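HepG2, transient MRTU transfection (cis promoters, endogenous TFs); 24 h dosing; TriZol RNA → oligo(dT) RT → PCR → 6-FAM primer extension → HpaI cut → CE. Bidirectional fit vs DMSO.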

The nature of experiment [2]: ATG_NF_kB_CIS: Attagene CIS-FACTORIAL HepG2 Assay for human Nuclear Factor Kappa B (NF-kB) (AID 2282991). As to conditions: HepG2 Attagene cis-factorial NF-kB reporter mRNA; actives raise or lower the signal. The procedure, abridged: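 HepG2 cells transfected with cis-promoter-driven reporter units, so endogenous transcription factor activity is measured. Reporter mRNA quantified 24 h after dosing by RT-PCR and capillary electrophoresis, with bidirectional fitting against DMSO.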

Experiment [3] can be described thus: ATG_NRF2_ARE_CIS: Attagene CIS-FACTORIAL HepG2 Assay for human Nuclear Factor Erythroid 2 Related Factor 2 (NFR2) response to Antioxidant Response Elements (ARE) (AID 2282992). As to conditions: HepG2 Attagene ARE/NRF2 reporter, transcription factor activity; actives raise or lower the signal. The method in brief:
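Endogenous transcription factor activity read out as reporter transcript levels (RT-PCR plus capillary electrophoresis, fluorescence) in transiently transfected HepG2 cells. Measured at 24 h after dosing; gain or loss of signal fitted versus DMSO.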

Experiment [4] is described as follows: ATG_Oct_MLP_CIS: Attagene CIS-FACTORIAL HepG2 Assay for human Octamer-Binding Transcription Factor (Oct) (AID 2282993). Particulars: HepG2 Attagene cis-factorial Oct reporter, mRNA; actives raise or lower the signal. The method in brief:
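Readout is reporter transcript level from RT-PCR with fluorescent primer extension and capillary electrophoresis, fitted in both directions against DMSO. Transfected HepG2 reporter units report endogenous factor activity after 24 h dosing.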

Experiment [5] has as its target Cellular tumor antigen p53 (Homo sapiens) (UniProt P04637). As to the kind of experiment: ATG_p53_CIS: Attagene CIS-FACTORIAL HepG2 Assay for human p53 Transcription Factor (AID 2282994). Particulars: HepG2 p53 cis-element reporter, Attagene mRNA; actives raise or lower the signal. The procedure, abridged:
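Endogenous p53 activity read in transiently transfected HepG2 from a cis-element-driven reporter transcript after 24 h exposure. RNA reverse-transcribed, PCR-amplified, fluorescently labelled and sized by capillary electrophoresis; gain or loss fitted against DMSO baseline.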

Experiment [6] is described as follows: BSK_3C_TissueFactor: BioMAP Diversity Plus: 3C Assay for Tissue Factor Biomarker Activity (AID 2282997). As to conditions: BioMAP 3C HUVEC, tissue factor biomarker readout; actives raise or lower the signal. The procedure, abridged: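 Readout: Tissue Factor ELISA. Cells: human primary umbilical vein endothelium. Time: 24 h after dosing. Analysis: bidirectional fit, DMSO baseline.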

Experiment [7] in a line: BSK_3C_uPAR: BioMAP Diversity Plus: 3C Assay for Urokinase-type plasminogen activator receptor (uPAR) Biomarker Activity (AID 2282998). As to conditions: BioMAP 3C HUVEC, uPAR biomarker ELISA; actives raise or lower the signal. The procedure, abridged: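 Cell-surface uPAR on HUVEC (3C system) read by ELISA at 24 h post-treatment, with DMSO as baseline and fitting in both directions. Parallel cultures stained with SRB to flag overt cytotoxicity.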

Experiment [8] can be described thus: BSK_3C_VCAM1: BioMAP Diversity Plus: 3C Assay for Vascular cell adhesion molecule 1 (VCAM1) Biomarker Activity (AID 2282999). As to conditions: BioMAP 3C HUVEC, VCAM1 ELISA, cytokine-stimulated; actives raise or lower the signal. The procedure, abridged: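 Activity fitted in both directions relative to DMSO, with ELISA measurement of the surface marker on primary HUVEC (3C) at 24 h post-treatment; parallel SRB staining (0.1% SRB, TCA-fixed, 560 nm) flagged overt cytotoxicity.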

Experiment [9] in a line: BSK_4H_Eotaxin3: BioMAP Diversity Plus: 4H Assay for Eotaxin 3 Biomarker Activity (AID 2283000). As to conditions: primary human endothelial cells (HUVEC); actives raise or lower the signal. The method in brief:
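HUVEC, 24 h post-dose, ELISA for Eotaxin-3/CCL26. Gain or loss of signal fitted bidirectionally vs DMSO baseline.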

Experiment [10] concerns the target human Peroxisome Proliferator-activated Receptor alpha (PPARa), PPARA (gene 5465) (UniProt Q07869). As to the kind of experiment: ATG_PPARa_TRANS: Attagene TRANS-FACTORIAL HepG2 Assay for human Peroxisome Proliferator-activated Receptor alpha (PPARa) (AID 2283001; active = hit-call score of the fitted dose curve at least 0.9, where 1 is the maximum;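 as to AC50: potency for gain of reporter signal over DMSO so agonist or activator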). The method in brief:
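Transfected HepG2 cells treated with test chemical for 24 h. RNA isolated, reverse-transcribed with oligo(dT), PCR-amplified, FAM-labelled and HpaI-digested. Fragments sized by capillary electrophoresis; gain-of-signal fit relative to DMSO.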

Experiment [11] has as its target human Peroxisome Proliferator-activated Receptor delta (PPARd), PPARD (gene 5467) (UniProt Q03181). Briefly: ATG_PPARd_TRANS: Attagene TRANS-FACTORIAL HepG2 Assay for human Peroxisome Proliferator-activated Receptor delta (PPARd) (AID 2283002; active = hit-call score of the fitted dose curve at least 0.9, where 1 is the maximum). The method in brief:
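Transient HepG2 transfection (multiple GAL4-UAS RTUs, chimeric receptor-Gal4); 24 h dosing; total RNA → oligo(dT) RT → PCR → 6-FAM primer extension → HpaI cut → CE. Positive direction vs DMSO.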

Read-out in experiment [12]: Intercellular Adhesion Molecule 1 (ICAM1), ICAM1 (gene 3383)
As to the kind of experiment: BSK_3C_ICAM1: BioMAP Diversity Plus: 3C Assay for Intercellular Adhesion Molecule 1 (ICAM1) Biomarker Activity (AID 2283003). As to conditions: primary human endothelial cells (HUVEC); actives raise or lower the signal. The method in brief: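 ELISA read-out of ICAM-1; HUVEC (primary human), 3C system, 24 h post-dosing; bidirectional fit vs DMSO baseline.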

Experiment [13] deals with human Retinoic Acid Receptor beta (RARb), RARB (gene 5915) (UniProt P10826). As to the kind of experiment: ATG_RARb_TRANS: Attagene TRANS-FACTORIAL HepG2 Assay for human Retinoic Acid Receptor beta (AID 2283004; active = hit-call score of the fitted dose curve at least 0.9, where 1 is the maximum). The method in brief: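 HepG2 cells transiently transfected with multiplexed GAL4-UAS reporter units expressing chimeric NR–Gal4 fusions; 24 h compound exposure. Reporter mRNA quantified by RT-PCR, 6-FAM labelling, HpaI digestion and capillary electrophoresis; gain-of-signal fitted against DMSO baseline.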

Experiment [14] in a line: BSK_3C_Proliferation: Cell Proliferation Assessment in the BioMAP Diversity Plus: 3C Assay (AID 2283006).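 Also: potency may reflect either rise or fall in cell number versus DMSO.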 As to conditions: primary human endothelial cells (HUVEC). The method in brief:
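HUVEC, sub-confluent; 48 h chemical exposure; 10% TCA fix, 0.1% SRB stain, A560 total protein. Gain or loss of signal fitted both directions vs DMSO control.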

The target in experiment [15] is Peroxisome proliferator-activated receptor gamma (Homo sapiens) (UniProt P37231). As to the kind of experiment: ATG_PPARg_TRANS: Attagene TRANS-FACTORIAL HepG2 Assay for human Peroxisome Proliferator-activated Receptor-gamma (PPARg) (AID 2283007; active = hit-call score of the fitted dose curve at least 0.9, where 1 is the maximum). The method in brief:
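HepG2 cells are transiently transfected with GAL4-UAS reporter units driven by chimeric NR-Gal4 fusions and dosed for 24 h. Reporter mRNA is quantified by RT-PCR, 6-FAM labelling, HpaI digestion and capillary electrophoresis. Induction is scored against DMSO.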

In experiment [16] the target is Retinoic acid receptor alpha (Homo sapiens) (UniProt P10276). As to the kind of experiment: ATG_RARa_TRANS: Attagene TRANS-FACTORIAL HepG2 Assay for human Retinoic Acid Receptor alpha (RARa) (AID 2283005; active = hit-call score of the fitted dose curve at least 0.9, where 1 is the maximum). The method in brief:
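Reporter transcripts, measured by RT-PCR with fluorescent labeling and capillary electrophoresis after 24 h dosing, reflect activity of an exogenous human RARa–GAL4 fusion in transiently transfected HepG2. Fitted for increase relative to DMSO.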

The target in experiment [17] is human RAR-related Orphan Receptor beta (RORb), RORB (gene 6096) (UniProt Q92753). Briefly: ATG_RORb_TRANS: Attagene TRANS-FACTORIAL HepG2 Assay for human RAR-related Orphan Receptor beta (RORb) (AID 2283010; active = hit-call score of the fitted dose curve at least 0.9, where 1 is the maximum). The procedure, abridged:
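HepG2, transient MRTU transfection (GAL4-UAS reporters, exogenous NR-Gal4 chimeras); 24 h compound exposure; total RNA → RT-PCR → 6-FAM primer extension → HpaI digest → CE fluorescence. Positive direction vs DMSO baseline.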

For experiment [18], the target named is human RAR-related Orphan Receptor gamma (RORg), RORC (gene 6097) (UniProt P51449). As to the kind of experiment: ATG_RORg_TRANS: Attagene TRANS-FACTORIAL HepG2 Assay for human RAR-related Orphan Receptor gamma (RORg) (AID 2283011; active = hit-call score of the fitted dose curve at least 0.9, where 1 is the maximum). The method in brief:
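Readout: reporter transcript induction (RT-PCR, fluorescent primer extension, capillary electrophoresis) after 24 h compound exposure of transiently transfected HepG2 cells carrying a RORg-Gal4 chimera and GAL4-UAS reporters; DMSO served as baseline, with increasing signal fitted.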

In experiment [19] the target is human Retinoic Acid Receptor gamma (RARg), RARG (gene 5916) (UniProt P13631). Briefly: ATG_RARg_TRANS: Attagene TRANS-FACTORIAL HepG2 Assay for human Retinoic Acid Receptor gamma (RARg) (AID 2283009; active = hit-call score of the fitted dose curve at least 0.9, where 1 is the maximum). The method in brief:
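Readout: reporter transcript levels via RT-PCR, 6-FAM primer-extension labelling, HpaI digestion and capillary electrophoresis. Cells: HepG2 carrying transfected RARg-GAL4 chimera plus UAS reporter set. Dosing 24 h; DMSO negative control.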

Records with an inconclusive call do not appear. Activity calls are given as the source filed them. The calls were made as follows, unless noted: active = hit-call score of the fitted dose curve at least 0.9, where 1 is the maximum; inactive = score below 0.9.

Peroxisome proliferator-activated receptor gamma (Homo sapiens), sequence (P37231 whole entry, looked up, the tested form may be a part): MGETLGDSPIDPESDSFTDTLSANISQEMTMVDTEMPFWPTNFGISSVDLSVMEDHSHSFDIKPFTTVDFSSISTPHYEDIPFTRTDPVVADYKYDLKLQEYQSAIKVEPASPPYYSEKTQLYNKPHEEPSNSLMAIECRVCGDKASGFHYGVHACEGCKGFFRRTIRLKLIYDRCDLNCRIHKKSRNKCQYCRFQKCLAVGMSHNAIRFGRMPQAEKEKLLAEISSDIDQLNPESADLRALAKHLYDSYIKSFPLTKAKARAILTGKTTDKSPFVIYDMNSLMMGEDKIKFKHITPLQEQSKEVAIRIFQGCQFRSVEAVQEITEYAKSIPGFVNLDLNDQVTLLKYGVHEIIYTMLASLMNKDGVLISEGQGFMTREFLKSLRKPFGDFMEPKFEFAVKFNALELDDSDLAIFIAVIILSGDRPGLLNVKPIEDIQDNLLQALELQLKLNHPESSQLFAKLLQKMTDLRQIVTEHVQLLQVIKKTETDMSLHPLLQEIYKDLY
Myc proto-oncogene protein (Homo sapiens), sequence (P01106 whole entry, looked up): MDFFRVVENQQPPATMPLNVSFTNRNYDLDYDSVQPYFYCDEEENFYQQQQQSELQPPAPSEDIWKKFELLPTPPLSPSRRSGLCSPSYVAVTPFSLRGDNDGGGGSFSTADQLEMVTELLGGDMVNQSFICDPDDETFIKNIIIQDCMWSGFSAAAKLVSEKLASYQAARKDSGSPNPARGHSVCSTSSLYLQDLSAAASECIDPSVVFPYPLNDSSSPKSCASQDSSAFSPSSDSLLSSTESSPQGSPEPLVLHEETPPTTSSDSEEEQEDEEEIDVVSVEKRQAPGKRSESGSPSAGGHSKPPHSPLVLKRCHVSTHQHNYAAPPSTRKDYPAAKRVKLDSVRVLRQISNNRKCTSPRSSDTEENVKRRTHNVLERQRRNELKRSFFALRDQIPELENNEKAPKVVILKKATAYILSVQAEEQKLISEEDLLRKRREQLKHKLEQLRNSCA
human Retinoic Acid Receptor gamma (RARg), RARG (gene 5916), sequence (P13631 whole entry, looked up, the tested form may be a part): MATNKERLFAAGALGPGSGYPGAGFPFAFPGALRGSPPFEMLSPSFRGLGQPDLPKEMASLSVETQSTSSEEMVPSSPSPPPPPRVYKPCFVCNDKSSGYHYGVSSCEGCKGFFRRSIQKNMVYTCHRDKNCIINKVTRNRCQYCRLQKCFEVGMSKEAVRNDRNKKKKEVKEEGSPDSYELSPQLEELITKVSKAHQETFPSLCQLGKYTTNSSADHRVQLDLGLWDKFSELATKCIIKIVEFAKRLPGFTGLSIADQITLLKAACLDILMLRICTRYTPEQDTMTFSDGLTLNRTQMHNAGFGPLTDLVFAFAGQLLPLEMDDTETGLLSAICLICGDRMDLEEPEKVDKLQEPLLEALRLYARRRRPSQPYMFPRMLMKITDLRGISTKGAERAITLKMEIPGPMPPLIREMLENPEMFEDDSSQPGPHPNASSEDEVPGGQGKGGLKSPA
human Retinoic Acid Receptor beta (RARb), RARB (gene 5915), sequence (P10826 whole entry, looked up, the tested form may be a part): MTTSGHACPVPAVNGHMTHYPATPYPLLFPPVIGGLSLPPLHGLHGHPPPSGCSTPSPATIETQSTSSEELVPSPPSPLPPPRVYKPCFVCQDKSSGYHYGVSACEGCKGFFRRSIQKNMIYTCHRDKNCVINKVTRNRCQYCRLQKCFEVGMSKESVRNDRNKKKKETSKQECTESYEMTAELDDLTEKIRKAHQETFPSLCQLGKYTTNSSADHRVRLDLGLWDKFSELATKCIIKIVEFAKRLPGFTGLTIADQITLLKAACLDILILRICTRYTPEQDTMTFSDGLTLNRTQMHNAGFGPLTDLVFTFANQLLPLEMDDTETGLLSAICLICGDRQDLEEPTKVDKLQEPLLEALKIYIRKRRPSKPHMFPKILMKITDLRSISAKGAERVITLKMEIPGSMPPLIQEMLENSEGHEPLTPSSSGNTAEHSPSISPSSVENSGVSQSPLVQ
Cellular tumor antigen p53 (Homo sapiens), sequence (P04637 whole entry, looked up): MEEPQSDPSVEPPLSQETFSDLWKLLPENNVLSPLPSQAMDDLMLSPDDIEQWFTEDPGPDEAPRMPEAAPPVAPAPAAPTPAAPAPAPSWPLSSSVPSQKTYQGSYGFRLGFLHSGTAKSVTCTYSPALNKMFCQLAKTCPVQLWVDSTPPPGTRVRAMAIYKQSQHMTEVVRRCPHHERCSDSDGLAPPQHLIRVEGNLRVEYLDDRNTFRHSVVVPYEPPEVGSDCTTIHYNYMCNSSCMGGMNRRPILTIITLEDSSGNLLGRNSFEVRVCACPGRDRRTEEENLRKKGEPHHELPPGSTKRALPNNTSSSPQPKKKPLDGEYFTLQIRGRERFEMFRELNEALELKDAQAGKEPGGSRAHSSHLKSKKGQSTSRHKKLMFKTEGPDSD
Retinoic acid receptor alpha (Homo sapiens), sequence (P10276 whole entry, looked up, the tested form may be a part): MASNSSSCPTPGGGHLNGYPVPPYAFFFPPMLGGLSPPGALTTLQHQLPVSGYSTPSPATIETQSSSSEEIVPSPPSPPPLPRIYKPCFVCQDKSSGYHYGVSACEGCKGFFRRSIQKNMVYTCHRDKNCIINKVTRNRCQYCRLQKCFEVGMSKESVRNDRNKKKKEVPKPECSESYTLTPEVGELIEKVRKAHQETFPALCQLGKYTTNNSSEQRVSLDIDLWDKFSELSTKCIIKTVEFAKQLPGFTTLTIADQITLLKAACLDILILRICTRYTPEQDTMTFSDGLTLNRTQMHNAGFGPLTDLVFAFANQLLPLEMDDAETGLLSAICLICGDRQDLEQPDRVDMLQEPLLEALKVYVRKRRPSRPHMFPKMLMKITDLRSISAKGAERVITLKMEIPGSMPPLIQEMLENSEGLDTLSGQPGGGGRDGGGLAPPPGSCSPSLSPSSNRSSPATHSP
human Peroxisome Proliferator-activated Receptor delta (PPARd), PPARD (gene 5467), sequence (Q03181 whole entry, looked up, the tested form may be a part): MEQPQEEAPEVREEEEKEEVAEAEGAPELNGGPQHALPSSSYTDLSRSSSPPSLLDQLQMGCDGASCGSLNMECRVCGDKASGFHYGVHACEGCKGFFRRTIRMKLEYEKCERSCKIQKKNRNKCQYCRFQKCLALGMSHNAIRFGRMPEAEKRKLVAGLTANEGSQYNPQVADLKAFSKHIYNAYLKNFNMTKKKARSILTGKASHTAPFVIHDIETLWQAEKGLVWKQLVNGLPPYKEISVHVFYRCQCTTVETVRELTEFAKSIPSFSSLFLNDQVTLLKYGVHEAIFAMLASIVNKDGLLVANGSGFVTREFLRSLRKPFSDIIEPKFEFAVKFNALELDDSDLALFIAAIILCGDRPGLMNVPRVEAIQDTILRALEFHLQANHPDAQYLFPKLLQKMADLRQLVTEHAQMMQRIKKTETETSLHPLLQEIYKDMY
human Peroxisome Proliferator-activated Receptor alpha (PPARa), PPARA (gene 5465), sequence (Q07869 whole entry, looked up, the tested form may be a part): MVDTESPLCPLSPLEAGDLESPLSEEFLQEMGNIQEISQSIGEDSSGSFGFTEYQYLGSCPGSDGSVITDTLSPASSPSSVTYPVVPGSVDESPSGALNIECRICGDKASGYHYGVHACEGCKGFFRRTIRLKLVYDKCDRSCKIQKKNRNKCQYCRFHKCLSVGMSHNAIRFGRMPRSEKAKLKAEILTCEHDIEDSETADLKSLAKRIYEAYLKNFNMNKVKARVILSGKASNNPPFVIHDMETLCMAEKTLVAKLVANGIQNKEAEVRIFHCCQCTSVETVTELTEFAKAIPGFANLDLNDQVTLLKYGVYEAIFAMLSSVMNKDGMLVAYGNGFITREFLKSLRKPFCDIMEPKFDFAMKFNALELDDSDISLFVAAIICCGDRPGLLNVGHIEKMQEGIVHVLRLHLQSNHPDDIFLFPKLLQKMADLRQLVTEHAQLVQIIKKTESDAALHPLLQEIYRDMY
human RAR-related Orphan Receptor beta (RORb), RORB (gene 6096), sequence (Q92753 whole entry, looked up, the tested form may be a part): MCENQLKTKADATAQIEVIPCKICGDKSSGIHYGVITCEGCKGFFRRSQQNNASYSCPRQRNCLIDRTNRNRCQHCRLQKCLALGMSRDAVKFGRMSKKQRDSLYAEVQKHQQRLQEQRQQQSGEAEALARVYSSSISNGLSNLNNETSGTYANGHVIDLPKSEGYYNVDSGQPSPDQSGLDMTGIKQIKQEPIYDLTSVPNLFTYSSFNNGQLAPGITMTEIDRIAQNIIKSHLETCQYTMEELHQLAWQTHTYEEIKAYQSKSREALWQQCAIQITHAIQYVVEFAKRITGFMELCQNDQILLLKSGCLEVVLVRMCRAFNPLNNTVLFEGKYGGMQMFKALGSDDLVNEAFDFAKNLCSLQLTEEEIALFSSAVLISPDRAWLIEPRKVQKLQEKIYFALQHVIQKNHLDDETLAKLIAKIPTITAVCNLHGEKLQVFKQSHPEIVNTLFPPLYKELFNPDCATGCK
human RAR-related Orphan Receptor gamma (RORg), RORC (gene 6097), sequence (P51449 whole entry, looked up, the tested form may be a part): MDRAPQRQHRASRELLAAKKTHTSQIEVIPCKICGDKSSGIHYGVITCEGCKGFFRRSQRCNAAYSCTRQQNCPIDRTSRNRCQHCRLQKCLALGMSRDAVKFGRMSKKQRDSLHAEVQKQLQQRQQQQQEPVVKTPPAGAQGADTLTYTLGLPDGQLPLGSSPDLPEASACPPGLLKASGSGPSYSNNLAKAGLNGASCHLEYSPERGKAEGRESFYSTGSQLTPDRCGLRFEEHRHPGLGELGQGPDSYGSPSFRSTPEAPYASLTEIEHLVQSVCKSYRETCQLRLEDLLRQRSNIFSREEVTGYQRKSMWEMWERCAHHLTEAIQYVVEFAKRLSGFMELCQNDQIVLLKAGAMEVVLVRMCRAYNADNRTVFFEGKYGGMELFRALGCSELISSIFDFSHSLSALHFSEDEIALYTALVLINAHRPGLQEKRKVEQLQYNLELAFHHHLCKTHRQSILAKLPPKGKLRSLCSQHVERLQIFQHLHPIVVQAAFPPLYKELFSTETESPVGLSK

For the molecule `CC(C)(C)CC(C)(C)c1ccc(OCCOCC[N+](C)(C)Cc2ccccc2)cc1`, the molecule was classed as inactive in [1], in experiment [2], in experiment [4], in experiment [11], in experiment [13] and in [15]. In addition, the AC50 in experiment [3] is 6.71 µM (active); in experiment [5], 8.35 µM (active); in [6] it was 7.26 µM (active); in experiment [7], 5 µM (active); in experiment [8], 7.65 µM (active); in experiment [9] it was 7.69 µM (active). For the same molecule, the AC50 in [10] is 14.4 µM (active); in [12] it was 8.87 µM (active); in experiment [14] it was 7.08 µM (active).
As to `CC(C)CCCCCCCCCCCCCCC(=O)O`, the molecule was called inactive in experiment [1], in experiment [2], in experiment [3], in experiment [4], in experiment [5] and in experiment [10]. In addition, the molecule was called inactive in experiment [11], in experiment [16], in experiment [17] and in [18]. For the same molecule, the AC50 in experiment [15] is 30.2 µM (active).
In the case of `CCCCCCCC(=O)OCC(O)CO` (centres undefined), the molecule was called inactive in experiment [1], in experiment [2], in [3], in [4], in experiment [5] and in experiment [10]. The outcome in experiment [11], in experiment [16], in experiment [15] and in experiment [19] was inactive.
For `Cc1ccc(S(=O)(=O)Oc2ccc(N=Nc3ccc(-c4ccc(N=Nc5c(O)ccc6cc(S(=O)(=O)O)cc(S(=O)(=O)O)c56)c(C)c4)cc3C)cc2)cc1`, the call in experiment [1], in experiment [2], in experiment [3], in experiment [4], in [5] and in [10] was inactive. Further, the molecule was classed as inactive in experiment [11], in [13], in experiment [19] and in [17]. Also, the AC50 in experiment [15] is 18.3 µM (active).
As for `CC(=O)C(C)O` (centres undefined), the molecule was called inactive in experiment [1], in experiment [2], in experiment [3], in [4], in [5] and in experiment [10].
Take `Oc1c(Cl)cc(Cl)c(Cl)c1Cc1c(O)c(Cl)cc(Cl)c1Cl`: the AC50 in experiment [1] was 4.41 µM (active); in experiment [3] it was 3.04 µM (active); in [4], 1.3 µM (active); in experiment [5] it was 11.1 µM (active); in experiment [6], 18.5 µM (active); in experiment [7], 1.23 µM (active). In addition, the half-maximal activity concentration (AC50) in [8] is 20 µM (active); in experiment [9], 10.8 µM (active); in [10] it was 11.1 µM (active); in experiment [14], 2.22 µM (active). Moreover, the call in [2], in experiment [13], in experiment [16], in experiment [19], in experiment [17] and in experiment [18] was inactive.

The values are drawn from PubChem BioAssay (EPA / NIEHS).
